# Assay outcomes from PubChem BioAssay.
# This is a sample that favours compounds with a hit; in the whole collection about 6.3% have one here.
# MK inhibit = S. pneumoniae mevalonate kinase inhibition; purified MK, PK/LDH-coupled NADH absorbance 340 nm; inhibition, % at 10 µM; actives 0.48% (n = 65,000); AID 555;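 active means ranked among the strongest by inhibition in the single 10 µM screen, a fixed top-ranked set picked for dose follow-up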
# Spn PMK inh = inhibitors of Streptococcus pneumoniae phosphomevalonate kinase; purified PMK, PK/LDH-coupled NADH absorbance 340 nm; inhibition, % at 10 µM; actives 0.49% (n = 65,000);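 active means top-ranked compounds by inhibition in the single 10 µM screen, taking a fixed number of the strongest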;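 further: 0% = full reaction with DMSO carrier and 100% = background rate without enzyme reaction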
# NADH enzymes = inhibitors of enzymes used to reach an NAD/NADH endpoint | coupled PK/LDH NADH assays, four targets | IC50, µM (titrated, usually from 10 µM), for inactives: at the top dose inhibition | actives 0.02% (n = 65,000) | AID 774;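 active means single-dose screening hits from any of four coupled enzyme assays that gave an IC50 when retested across doses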;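 further: the DPM-DC format reads NADH fluorescence rather than 340 nm absorbance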
# Fluor 339 460 = intrinsic fluorescence of library compounds, ex339/em460 – biochemical, MLSMR library, data from DPM-DC assay, artefact control, profiling panel; compound autofluorescence, ex339/em460 nm, NADH buffer; active compounds read high; 1 = no-compound wells, NADH background; fluorescence fold increase at 10 µM; actives 5.5% (n = 65,000); AID 709;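 active means at 10 µM, mean starting fluorescence two-fold or more over control wells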;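 further: signal is the first read of a kinetic run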
# DPM-DC inhibit = blocks S. pneumoniae diphosphomevalonate decarboxylase. purified DPM-DC, PK/LDH coupled NADH fluorescence. calls only at 10 µM. actives 0.49% (n = 65,000);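 active means the 320 compounds with the highest percent inhibition in the single-dose primary screen, excluding strongly autofluorescent ones, cut at about 32% in these data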;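 further: kinetic rate of NADH fluorescence loss reporting ADP formed by the decarboxylase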
# Abs 340nm = absorbance at 340 nm; compound absorbance at 340 nm, fold over control; fold change at 10 µM; 65,000 tested, under 10 active; AID 708;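 active means at 10 µM dose, initial 340 nm absorbance at least 2 fold that of control wells; inactive means change under 2 fold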;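 further: initial absorbance extrapolated from kinetic A340 decline of NADH oxidation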
# Starred values were filed as active, the others as inactive; i = inactive; / = no result given; + = active, no number.
SMILES,MK inhibit,Spn PMK inh,NADH enzymes,Fluor 339 460,DPM-DC inhibit,Abs 340nm
O=c1[nH]c2c(cc1CNCCN1CCOCC1)c(-c1cccc(F)c1)nn2-c1ccccc1,22.0,12.0,20.0%,3.53*,i,1.05
CCOC(=O)c1[nH]c2ccccc2c1NC(=O)CC(C)(C)C,4.0,3.0,8.0%,1.69,i,1.07
O=C(Nc1ccccc1)c1ccc2nc(-c3ccco3)c(-c3ccco3)nc2c1,16.0,4.0,10.0%,2.56*,i,1.05
CN1C(=O)c2ccccc2N(C)C1c1ccc2c(c1)OCO2 (configuration not stated),8.0,7.0,8.0%,3.87*,/,0.98
CNc1oc(-c2cccs2)nc1C#N,0.0,4.0,2.0%,2.38*,/,1.09
CC(C)(C)S(=O)(=O)c1ccc2nc3c(n2c1)CCCC3,15.0,14.0,15.0%,3.9*,/,1.03
CC[N+](CC)(CC)C/C(N)=N/O,15.0,11.0,9.0%,1.18,i,1
Cc1cc(C(=O)O)sc1C,1.0,12.0,4.0%,1.11,i,1
COc1cccc2cc(C(=O)N3CCc4ccccc4C3)c(=O)oc12,5.0,9.0,5.0%,1.2,i,1.05
OCCN(Cc1ccccc1)Cc1cccc(C(F)(F)F)c1,37.0,1.0,13.0%,1.09,i,1.06
O=C(CSc1nnc2ccccn12)Nc1ccccc1C(=O)NC1CC1,0.0,14.0,17.0%,0.94,+,1.01
c1ccc(Cn2c(SCc3cn4cccnc4n3)nnc2-c2ccco2)cc1,6.0,14.0,10.0%,2.24*,i,1.03
Cc1ccc(-n2c(O)c(/C=N/n3cnnc3)c3ccccc3c2=O)cc1,3.0,0.0,2.0%,2.2*,/,1.09
O=C(CSCc1ccccc1)N1CCN(c2ccc(F)cc2)CC1,6.0,0.0,2.0%,1.09,i,1.01
O=C(NCCCN1CCOCC1)c1c(O)c2ccccc2[nH]c1=O,0.0,12.0,4.0%,1.06,i,1.02
CCN(CC)c1ccc2c(C)c(CN3CCOCC3)c(=O)oc2c1,9.0,9.0,9.0%,4.31*,/,1.07
O=C1CCCC2=C1C(c1ccco1)Nc1ccc3ccccc3c12 (configuration not stated),8.0,6.0,7.0%,2.16*,/,1.01
CCN(CC)c1nc(N2CCOCC2)c(C#N)c2c1CN(C)CC2,17.0,2.0,6.0%,1.12,i,1.1
Nc1nc(SCC(=O)C23CC4CC(CC(C4)C2)C3)n[nH]1,2.0,11.0,4.0%,1.11,i,0.96
COc1cc2cc(CN(Cc3cccnc3)C(=O)NCc3ccccc3)c(=O)[nH]c2cc1OC,8.0,6.0,7.0%,4.85*,/,1.16
CC(C)(C)C1=C(C#N)C(c2ccc3c(c2)OCO3)C(C#N)=C(N)O1 (configuration not stated),10.0,18.0,10.0%,1.06,i,0.98
CCOC(=O)CNC(=O)c1cnn2cccnc12,17.0,4.0,13.0%,2.27*,i,1.07
O=C1CCC(C(=O)N(Cc2ccco2)C2(C(=O)NC3CCCC3)CCCCC2)N1 (configuration not stated),0.0,0.0,5.0%,1.07,+,1.02
COCc1cc(C)nc2sc(C(=O)N3CCN(c4ccccc4)CC3)c(N)c12,6.0,6.0,7.0%,1.24,i,1.08
CCCCN1Cc2cc(C(=O)c3cc(F)ccc3O)cnc2NC1=O,0.0,9.0,5.0%,1.43,i,1.14
SMILES,MK inhibit,Spn PMK inh,NADH enzymes,Fluor 339 460,DPM-DC inhibit,Abs 340nm
Cc1nn2cc(-c3ccc(N)cc3)nc2s1,1.0,17.0,6.0%,1.03,i,1.02
COc1ccccc1N1CCN(C(=O)c2ccc(S(=O)(=O)N3CCCC3)cc2)CC1,6.0,5.0,4.0%,1.1,i,1.03
CCOc1ccc2[nH]c(=O)c(CN(Cc3cccs3)Cc3nnnn3C(C)(C)C)cc2c1,8.0,7.0,5.0%,2.38*,i,1.05
CCOc1ccc(Nc2cc(C)nc(N3CCOCC3)n2)cc1,9.0,10.0,7.0%,1.03,i,0.99
N#Cc1nc(-c2ccc(Cl)cc2)oc1N1CCCCC1,4.0,10.0,7.0%,2.35*,/,1.07
COc1ccc2oc(=N)c(C(=O)Nc3ccccc3)cc2c1,7.0,11.0,7.0%,1.21,i,0.98
CN(CCc1ccccn1)Cc1ccc(Cl)cc1Cl,44.0*,0.0,15.0%,1.16,i,1.08
O=c1[nH]c2cc3c(cc2cc1C(c1nnnn1C1CCCCC1)N1CCSCC1)OCCO3 (configuration not stated),0.0,17.0,3.0%,2.43*,i,1.03
Cc1nccn1CC(O)COC1CCCCC1 (configuration not stated),20.0,1.0,7.0%,1.04,i,0.98
Clc1ccc(OCc2nn3c(C4CCCCC4)nnc3s2)cc1,5.0,4.0,4.0%,1.18,i,1.06
CC(C)(C)n1nnnc1C(c1cc2cc3c(cc2[nH]c1=O)OCCO3)N1CCSCC1 (configuration not stated),0.0,0.0,0.0%,3.31*,/,1.06
CCOC(=O)C(C(=O)OCC)C(=O)c1cc(OC)c(OC)c(OC)c1,2.0,14.0,5.0%,1.26,i,1.02
COc1ccccc1N1C(=O)N(C(C)=O)C2C1Nc1ccccc1N2C (configuration not stated),1.0,1.0,1.0%,1.2,i,1.04
CCOc1ccc2nc(NC(=O)C3CCCN(S(=O)(=O)c4cccs4)C3)sc2c1 (configuration not stated),0.0,3.0,1.0%,1.16,i,1.04
CCN(c1ccccc1)c1cc(C)nc2nc(C)nn12,5.0,15.0,7.0%,1.01,i,1.06
CCOc1ccc(CCNC(=O)C2CCCN(S(=O)(=O)c3c(C)n[nH]c3C)C2)cc1OCC (configuration not stated),3.0,20.0,8.0%,1.12,i,0.99
CCOC(=O)Cc1c(C)nc(-c2ccccc2)[nH]c1=O,2.0,8.0,3.0%,1.09,i,0.99
COc1ccccc1Nc1nc(C2(C)CCC(=O)O2)cs1 (configuration not stated),9.0,7.0,5.0%,1.09,i,1.01
CCOC(=O)Cc1c(C)nc2c(-c3ccccc3)c[nH]n2c1=O,3.0,9.0,6.0%,2.24*,/,1.1
CCn1c(C)c(CCC(=O)O)c(=O)n2nc(-c3ccccc3OC)cc12,6.0,11.0,3.0%,3.09*,/,1.02
COc1ccc(-c2cc(C(F)(F)F)nc(SCCC(=O)Nc3cc(C)on3)n2)cc1,13.0,8.0,21.0%,1.82,+,1.04
C=CCc1c(C)nc2c(C(=O)O)cnn2c1C,0.0,14.0,5.0%,1.89,i,1.01
O=C(O)c1cc(-c2ccco2)nc2ccc(Br)cc12,5.0,16.0,14.0%,2.6*,i,1.06
COc1ccc2c(c1OC)CN(C)CCc1cc3c(cc1C(O)C2)OCO3 (configuration not stated),12.0,25.0*,12.0%,1.11,i,0.99
Cc1cccn2c(=O)c3cc(C(=O)NCCCN4CCCC4=O)n(C)c3nc12,0.0,12.0,6.0%,4.98*,/,1.1
Cc1ccc2nc(-c3cccc(-c4nc5ccc(C)cc5o4)n3)oc2c1,0.0,24.0,10.0%,2.06*,i,1.05
O=C(CCn1c(=O)oc2ccccc21)NCCCN1CCCC1=O,6.0,5.0,4.0%,1.12,i,1.04
CN1C(=O)C2(N=c3ccccc3=N2)c2ccccc21,2.0,4.0,3.0%,2.09*,/,1.06
Cn1nc(-c2ccc(Cl)cc2)c2cc(C(=O)NC3CC3)sc21,0.0,6.0,3.0%,2.12*,/,1.07
